Here are results for 19 compounds from PubChem BioAssay (EPA / NIEHS).

“And” between values parts separate entries of the source, which are not always exact repeats. Identical values can stand only once. Results filed as inconclusive are left out. A structure can be active in one record and inactive in another. The source made the active and inactive calls. The calls were made as follows, unless noted: active = hit-call score of the fitted dose curve at least 0.9, where 1 is the maximum; inactive = score below 0.9.

Experiment [1] concerns the target human Thyroid Receptor alpha (THRa1), THRA (gene 7067) (UniProt P10827). As to the kind of experiment: ATG_THRa1_TRANS: Attagene TRANS-FACTORIAL HepG2 Assay for human Thyroid Receptor alpha (THRa1) (AID 2283014; active = hit-call score of the fitted dose curve at least 0.9, where 1 is the maximum). The procedure, abridged:
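HepG2 cells transiently transfected with chimeric NR-Gal4 and GAL4-UAS reporter units, dosed 24 h. Reporter mRNA quantified by RT-PCR, fluorescent labeling, HpaI digestion and capillary electrophoresis; gain-of-signal fit versus DMSO.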

Read-out in experiment [2]: E-selectin (Homo sapiens) (UniProt P16581)
As to the kind of experiment: BSK_3C_Eselectin: BioMAP Diversity Plus: 3C Assay for Eselectin Biomarker Activity (AID 2283015).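 As to outcome: cell surface E-selectin protein quantified by ELISA 24 h after dosing.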 Particulars: primary human endothelial cells (HUVEC); actives raise or lower the signal. The procedure, abridged:
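Primary human umbilical vein endothelial cells (3C system), read 24 h after compound addition; E-selectin measured by ELISA. Bidirectional curve fitting against DMSO baseline; cytotoxicity by parallel SRB total-protein staining.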

Read-out in experiment [3]: Interleukin-1 alpha (IL1a), IL1A (gene 3552)
As to the kind of experiment: BSK_BE3C_IL1a: BioMAP Diversity Plus: BE3C Assay for Interleukin-1 alpha (IL1a) Biomarker Activity (AID 2283016). Particulars: primary human bronchial epithelial cells; actives raise or lower the signal. The procedure, abridged:
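Human primary bronchial epithelial cells (BE3C system) were dosed with compound and IL-1a measured by ELISA 24 h later. Activity was fitted bidirectionally against DMSO baseline; cytotoxicity was tracked in parallel cultures by SRB total-protein staining.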

Read-out in experiment [4]: Monocyte Chemoattractant Protein-1 (MCP1), CCL2 (gene 6347)
As to the kind of experiment: BSK_3C_MCP1: BioMAP Diversity Plus: 3C Assay for Monocyte Chemoattractant Protein-1 (MCP1) Biomarker Activity (AID 2283017). The following applies: primary human endothelial cells (HUVEC); actives raise or lower the signal. The procedure, abridged:
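Human umbilical vein endothelial cells (3C system) exposed to chemicals for 24 h; MCP-1 quantified by ELISA against the DMSO baseline with bidirectional fitting, and parallel SRB staining used to assess cytotoxicity.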

Read-out in experiment [5]: Monocyte Chemoattractant Protein-1 (MCP1), CCL2 (gene 6347)
As to the kind of experiment: BSK_4H_MCP1: BioMAP Diversity Plus: 4H Assay for Monocyte Chemoattractant Protein-1 (MCP1) Biomarker Activity (AID 2283018). The following applies: primary human endothelial cells (HUVEC); actives raise or lower the signal. The procedure, abridged:
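Human umbilical vein endothelial cells (4H system) dosed with chemical; MCP-1 measured by ELISA 24 h after dosing. Bidirectional curve fitting against DMSO negative control as baseline; parallel SRB total-protein staining tracks overt cytotoxicity.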

Read-out in experiment [6]: Human Leukocyte Antigen - DR isotype (HLADR), HLA-DRA (gene 3122)
As to the kind of experiment: BSK_3C_HLADR: BioMAP Diversity Plus: 3C Assay for Human Leukocyte Antigen - DR isotype (HLADR) Biomarker Activity (AID 2283019). The following applies: primary human endothelial cells (HUVEC); actives raise or lower the signal. The procedure, abridged: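 HUVEC monoculture, HLA-DR measured by ELISA 24 h after chemical dosing. Fitted bidirectionally against DMSO baseline; parallel SRB staining assessed cytotoxicity, with 3C proliferation read by SRB at 48 h.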

Read-out in experiment [7]: Interleukin-8 (IL8), CXCL8 (gene 3576)
As to the kind of experiment: BSK_3C_IL8: BioMAP Diversity Plus: 3C Assay for Interleukin-8 (IL8) Biomarker Activity (AID 2283020). The following applies: primary human endothelial cells (HUVEC); actives raise or lower the signal. The procedure, abridged:
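Primary human umbilical vein endothelial cells (3C system) were exposed to test chemical for 24 h, then IL-8 was quantified by ELISA. Responses were fitted bidirectionally against DMSO vehicle as baseline.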

Read-out in experiment [8]: Monokine induced gamma interferon (MIG), CXCL9 (gene 4283)
As to the kind of experiment: BSK_3C_MIG: BioMAP Diversity Plus: 3C Assay for Monokine induced gamma interferon (MIG) Biomarker Activity (AID 2283021).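 As to AC50: MIG protein level measured by immunoassay in the treated endothelial cultures.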 The following applies: primary human endothelial cells (HUVEC); actives raise or lower the signal. The procedure, abridged:
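Primary human umbilical vein endothelial cells in the 3C system were exposed to chemical for 24 h, after which MIG was quantified by ELISA. Activity was fitted bidirectionally against DMSO as negative control and baseline.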

Experiment [9] concerns the target human Vitamin D Receptor (VDR), VDR (gene 7421) (UniProt P11473). As to the kind of experiment: ATG_VDR_TRANS: Attagene TRANS-FACTORIAL HepG2 Assay for human Vitamin D Receptor (VDR) (AID 2283022; active = hit-call score of the fitted dose curve at least 0.9, where 1 is the maximum). The procedure, abridged:
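HepG2 cells were transiently transfected with GAL4-UAS reporter units and a chimeric VDR-Gal4 construct, then dosed for 24 hours. Reporter mRNA was quantified by RT-PCR, fluorescent labeling, HpaI digestion and capillary electrophoresis; gain of signal analysed vs DMSO.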

In experiment [10] the target is human Retinoid X Receptor beta (RXRb), RXRB (gene 6257) (UniProt P28702). As to the kind of experiment: ATG_RXRb_TRANS: Attagene TRANS-FACTORIAL HepG2 Assay for human Retinoid X Receptor beta (RXRb) (AID 2283013; active = hit-call score of the fitted dose curve at least 0.9, where 1 is the maximum). The procedure, abridged:
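HepG2 cells transiently transfected with multiplexed reporter units driven by GAL4-UAS and exogenous chimeric NR-Gal4 proteins; treated 24 h. Reporter mRNA measured by RT-PCR, 6-FAM labelling and capillary electrophoresis; gain-of-signal fitted versus DMSO baseline.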

Usually AC50 stands for the concentration at which the activity in the assay is half-maximal.

Chain of human Vitamin D Receptor (VDR), VDR (gene 7421) (P11473 whole entry, looked up, the tested form may be a part): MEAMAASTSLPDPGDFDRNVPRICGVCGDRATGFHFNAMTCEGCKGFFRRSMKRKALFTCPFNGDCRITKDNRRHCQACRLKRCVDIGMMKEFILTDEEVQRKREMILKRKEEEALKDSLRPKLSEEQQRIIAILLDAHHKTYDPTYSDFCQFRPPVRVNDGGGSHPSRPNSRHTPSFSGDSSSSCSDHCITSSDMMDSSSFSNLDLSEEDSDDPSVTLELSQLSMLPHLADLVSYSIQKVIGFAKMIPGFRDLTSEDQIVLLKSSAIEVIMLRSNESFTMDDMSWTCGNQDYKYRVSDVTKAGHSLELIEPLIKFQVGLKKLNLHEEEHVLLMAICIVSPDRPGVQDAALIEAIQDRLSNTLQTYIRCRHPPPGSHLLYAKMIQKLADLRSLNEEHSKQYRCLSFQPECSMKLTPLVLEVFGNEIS
Chain of human Thyroid Receptor alpha (THRa1), THRA (gene 7067) (P10827 whole entry, looked up, the tested form may be a part): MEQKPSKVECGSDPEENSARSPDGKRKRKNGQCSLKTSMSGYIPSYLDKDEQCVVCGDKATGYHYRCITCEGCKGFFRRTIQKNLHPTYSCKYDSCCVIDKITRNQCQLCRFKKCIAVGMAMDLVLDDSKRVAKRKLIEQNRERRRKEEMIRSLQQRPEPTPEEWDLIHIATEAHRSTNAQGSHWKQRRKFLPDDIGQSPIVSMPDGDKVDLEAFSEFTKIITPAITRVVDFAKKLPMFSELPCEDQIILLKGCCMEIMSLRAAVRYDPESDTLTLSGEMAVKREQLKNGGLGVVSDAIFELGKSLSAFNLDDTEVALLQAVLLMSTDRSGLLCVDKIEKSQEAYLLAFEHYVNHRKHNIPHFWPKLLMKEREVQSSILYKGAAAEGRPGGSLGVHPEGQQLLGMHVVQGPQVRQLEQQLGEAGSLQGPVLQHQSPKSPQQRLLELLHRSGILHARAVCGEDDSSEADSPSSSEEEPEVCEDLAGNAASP
Chain of E-selectin (Homo sapiens) (P16581 whole entry, looked up): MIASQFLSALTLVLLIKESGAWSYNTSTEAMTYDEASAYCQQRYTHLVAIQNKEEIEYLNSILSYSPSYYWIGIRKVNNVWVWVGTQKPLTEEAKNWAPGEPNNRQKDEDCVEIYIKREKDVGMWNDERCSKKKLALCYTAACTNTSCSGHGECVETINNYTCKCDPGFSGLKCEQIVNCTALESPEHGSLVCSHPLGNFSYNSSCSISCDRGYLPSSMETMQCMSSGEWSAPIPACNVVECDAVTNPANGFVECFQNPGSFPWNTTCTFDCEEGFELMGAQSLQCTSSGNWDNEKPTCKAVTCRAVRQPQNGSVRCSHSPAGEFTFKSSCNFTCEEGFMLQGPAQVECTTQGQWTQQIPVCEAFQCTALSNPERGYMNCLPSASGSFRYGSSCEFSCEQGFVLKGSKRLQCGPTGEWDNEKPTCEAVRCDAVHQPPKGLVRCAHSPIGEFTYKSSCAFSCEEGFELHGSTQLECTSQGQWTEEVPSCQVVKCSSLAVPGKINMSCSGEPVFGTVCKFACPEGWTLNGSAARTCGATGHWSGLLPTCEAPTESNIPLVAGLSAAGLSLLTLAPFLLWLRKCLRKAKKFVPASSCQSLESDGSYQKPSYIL
Chain of human Retinoid X Receptor beta (RXRb), RXRB (gene 6257) (P28702 whole entry, looked up, the tested form may be a part): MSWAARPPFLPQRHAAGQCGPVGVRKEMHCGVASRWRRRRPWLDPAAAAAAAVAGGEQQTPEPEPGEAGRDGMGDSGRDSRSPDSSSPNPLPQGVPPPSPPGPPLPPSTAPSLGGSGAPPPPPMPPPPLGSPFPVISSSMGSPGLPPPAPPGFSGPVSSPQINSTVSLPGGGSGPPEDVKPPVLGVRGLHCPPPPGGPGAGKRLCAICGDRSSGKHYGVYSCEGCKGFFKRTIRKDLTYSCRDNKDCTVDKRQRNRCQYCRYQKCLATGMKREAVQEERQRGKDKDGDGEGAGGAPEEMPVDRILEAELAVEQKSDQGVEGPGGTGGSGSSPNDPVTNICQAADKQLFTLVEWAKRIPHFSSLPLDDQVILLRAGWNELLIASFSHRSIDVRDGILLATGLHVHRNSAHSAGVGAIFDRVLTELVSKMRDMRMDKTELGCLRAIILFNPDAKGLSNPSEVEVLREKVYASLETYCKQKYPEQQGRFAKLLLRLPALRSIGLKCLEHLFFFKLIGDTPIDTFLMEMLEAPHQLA

Turning to `CCCCCCC(=O)O`, the compound was classed as inactive in experiment [1], in experiment [2], in [3], in [4], in experiment [5] and in experiment [6]. Moreover, the result in experiment [7], in experiment [8] and in experiment [9] was inactive.
Turning to `O=[N+]([O-])c1ccc(O)cc1`, the outcome in experiment [2], in experiment [3], in experiment [4], in [5], in experiment [6] and in experiment [7] was inactive.
As for `O=C(O)Cc1cc(I)c(Oc2cc(I)c(O)c(I)c2)c(I)c1`, the AC50 in [10] was 2.55 µM (active) and 17.6 µM (active); in experiment [1], 7.41 nM (active) and 21.4 nM (active); in [3] it was 8.95 µM (active); in [4], 25.4 µM (active); in experiment [5] it was 19.9 µM (active); in experiment [6], 26.2 µM (active). In addition, the AC50 in experiment [7] was 22.4 µM (active). In addition, the result in experiment [2] and in experiment [9] was inactive.
As for `NC(=O)N1C(=O)C(C(=O)c2cc(Cl)cs2)c2cc(F)c(Cl)cc21` (centres undefined), the compound was classed as inactive in [1], in [2], in [5], in experiment [7] and in experiment [9]. In addition, the concentration at half-maximal activity (AC50) is 7.87 µM (active) in experiment [3], 5.16 µM (active) in [4] and 13.4 µM (active) in [6].
Take `Cc1oc(-c2ccccc2)nc1CCOc1ccc(C[C@H](Nc2ccccc2C(=O)c2ccccc2)C(=O)O)cc1`: the AC50 in experiment [2] is 31.1 µM (active); in experiment [3] it was 5.44 µM (active); in experiment [4] it was 32.5 µM (active); in [5], 20 µM (active); in [6] it was 28.5 µM (active); in experiment [7], 28.5 µM (active). The compound was called inactive in [9].
Regarding `Oc1cccc(O)c1`, the outcome in [2], in [3], in experiment [4], in experiment [5], in experiment [6] and in [7] was inactive. The compound was classed as inactive in [9].
On to `CCc1nn(C2CCCCC2)c2cc(C3(C#N)CCC(C(=O)O)CC3)ccc12` (centres undefined), for which the outcome in [10], in experiment [3], in experiment [5], in experiment [8] and in [9] was inactive. For the same compound, the AC50 was 9.4 µM (active) in [2], 10.6 µM (active) in experiment [4], 20 µM (active) in experiment [6] and 7 µM (active) in experiment [7].
Turning to `CC#C[C@]1(O)CC[C@H]2[C@@H]3CCC4=CC(=O)CCC4=C3[C@@H](c3ccc(N(C)C)cc3)C[C@@]21C`, in [1], the outcome was inactive. Moreover, the AC50 in experiment [2] was 29.3 µM (active); in experiment [3], 32.1 µM (active); in experiment [4] it was 36.3 µM (active); in experiment [5], 20 µM (active); in [6], 37.7 µM (active); in experiment [7], 31.1 µM (active). Besides, in experiment [8], the AC50 was 38.3 µM (active).
For `N#C[C@@H]1CC(F)(F)CN1C(=O)CNC1CC2CCC(C1)N2c1ncccn1` (some centres undefined), the outcome in [10], in [2], in [3], in [5] and in experiment [8] was inactive. For the same compound, the AC50 in [4] is 4.85 µM (active); in experiment [6] it was 2.58 µM (active); in experiment [7] it was 7.55 µM (active).
With `CC1=C(/C=C/C(C)=C/C=C/C(C)=C/C(=O)O)C(C)(C)CCC1`, the compound was classed as inactive in experiment [1], in experiment [3], in [4], in experiment [5], in experiment [7] and in experiment [8]. The outcome in experiment [9] was inactive. In addition, the AC50 in [2] is 20 µM (active); in experiment [6] it was 19.6 µM (active).
For the compound `COc1ccc([N+](=O)[O-])cc1N`, the compound was called inactive in experiment [1], in [2], in experiment [3], in experiment [4], in experiment [5] and in experiment [6]. For the same compound, the result in experiment [7] and in experiment [8] was inactive.
With `CC(=O)CC(C)(C)O`, the result in experiment [10], in experiment [1], in experiment [2], in experiment [3], in experiment [4] and in [5] was inactive. The result in experiment [6], in experiment [7] and in experiment [9] was inactive.
As to `Oc1cc2ccccc2c2ccccc12`, the call in experiment [10] and in experiment [9] was inactive. In addition, the AC50 in experiment [2] is 8.36 µM (active); in [3] it was 17.7 µM (active); in [4], 10 µM (active); in experiment [5], 7.67 µM (active); in [6], 6.95 µM (active); in experiment [7], 9.59 µM (active).
Take `CN1CCC[C@H]1c1cccnc1`: the outcome in [1], in [2], in [3], in experiment [4], in experiment [5] and in experiment [6] was inactive. For the same compound, the outcome in [7] and in experiment [9] was inactive.
For `CN1CCN(c2ccccc2/C=C2\SCCN(c3ccc(Cl)c(Cl)c3)C2=O)CC1`, the outcome in [2] and in experiment [9] was inactive. The AC50 in experiment [3] is 30.9 µM (active); in experiment [4], 7.36 µM (active); in [5], 20 µM (active); in [6], 11.3 µM (active); in experiment [7], 3.55 µM (active).
In the case of `CCC(=C(c1ccc(O)cc1)c1ccc(OCCN(C)C)cc1)c1ccccc1`, the result in [10], in experiment [1] and in [9] was inactive. The AC50 is 11.1 µM (active) in experiment [2]; 9.53 µM (active) in experiment [3]; 8.6 µM (active) in [4]; 12.5 µM (active) in experiment [5]; 8.28 µM (active) in experiment [6]; 9.28 µM (active) in experiment [7]. Moreover, the concentration at half-maximal activity (AC50) in experiment [9] was 11.6 µM (active).
Consider `CCCCC[C@H](O)CC(=O)CCc1ccc(O)c(OC)c1`, for which the compound was called inactive in experiment [1] and in experiment [9].
`NC(=O)N(O)[C@@H]1C=C[C@H](Oc2cccc(Oc3ccc(F)cc3)c2)C1`: the compound was classed as inactive in experiment [10], in [2], in [3], in experiment [4], in [5] and in experiment [6]. The outcome in experiment [7], in experiment [8] and in [9] was inactive.
For the compound `CC(O)C(=O)O` (centres undefined), the call in [10], in [1] and in experiment [9] was inactive.
